Laboratory results published in PubChem BioAssay (NCI).
This is part of a sample that, as a whole, favours compounds with a hit. Of some 79,000 tested, about 15% had one in any assay. Calls of active or inactive are those of the source. Rule as the data show it: active = growth inhibition above about 70%; inactive = the rest.

How the values were obtained:
[1] = NCI Yeast Anticancer Drug Screen. Data for the mec2-1 strain (AID 157); details: S. cerevisiae mec2-1 strain, active compounds read high
How it was run: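 Mutant yeast (mec2-1) grown with compound; growth inhibition relative to vehicle control reported.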

[2] = NCI Yeast Anticancer Drug Screen. Data for the rad14 strain (AID 159);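 also: 0% = growth of vehicle-treated control cultures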; details: S. cerevisiae rad14 strain growth inhibition, active compounds read high
How it was run: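 Test compounds were applied to a repair-deficient yeast strain. Its growth was then compared with that of cultures given vehicle alone, and inhibition was expressed relative to those controls.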

[3] = NCI Yeast Anticancer Drug Screen. Data for the sgs1 mgt1 strain (AID 161);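 also: 0% = growth of cultures given vehicle only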; details: S. cerevisiae sgs1 mgt1 strain, active compounds read high
How it was run: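 Compounds are added to genetically altered yeast, and growth is compared with cultures given vehicle alone to give percent inhibition.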

[4] = NCI Yeast Anticancer Drug Screen. Data for the CLN2oe strain (AID 163);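 also: 0% = growth of vehicle-only control cultures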; details: S. cerevisiae CLN2oe strain, active compounds read high
How it was run: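 Compounds are applied to yeast harbouring a defined cell-cycle control change; reduced growth compared with vehicle-treated controls gives the value.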

[5] = NCI Yeast Anticancer Drug Screen. Data for the cln2 rad14 strain (AID 165);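 also: 0% = growth equal to vehicle treated cultures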; details: S. cerevisiae cln2 rad14 strain, active compounds read high
How it was run: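 Readout is yeast growth inhibition versus vehicle-treated controls, using a strain with cln2 and rad14 alterations exposed to compound.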

[6] = NCI Yeast Anticancer Drug Screen. Data for the bub3 strain (AID 167); details: S. cerevisiae bub3 mutant strain, active compounds read high
How it was run: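 Yeast carrying a defined mutation is treated with each compound, and growth is compared with that of vehicle-exposed cells to give inhibition.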

[7] = NCI Yeast Anticancer Drug Screen. Data for the wt2 strain (AID 169);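 also: 0% = growth of vehicle-treated yeast cultures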; details: S. cerevisiae wt2 strain growth inhibition, active compounds read high
How it was run: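 Against vehicle-treated controls, the growth of yeast exposed to each compound was compared, and the inhibition was recorded.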

[8] = NCI Yeast Anticancer Drug Screen. Data for the mlh1 strain (AID 171);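 also: 0% = growth of vehicle-treated control cultures of the same strain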; details: S. cerevisiae mlh1 strain growth inhibition, active compounds read high
How it was run: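 Measured: yeast growth. Reference: vehicle-treated controls. Organism: strain with a defined alteration affecting DNA damage repair or cell cycle control, treated with compound.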

[9] = NCI Yeast Anticancer Drug Screen. Data for the sgs1 strain (AID 173);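 also: 0% = growth of vehicle-only control cultures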; details: S. cerevisiae sgs1 mutant, active compounds read high
How it was run: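 Each compound was added to cultures of the altered yeast strain. Growth was recorded, and inhibition was derived by comparison with vehicle controls.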

[10] = NCI Yeast Anticancer Drug Screen. Data for the mlh1 rad18 strain (AID 175); details: S. cerevisiae mlh1 rad18 strain growth inhibition, active compounds read high
How it was run: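 Genetically defined yeast (DNA repair-deficient) exposed to compounds; growth inhibition determined relative to vehicle.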

[11] = NCI Yeast Anticancer Drug Screen. Data for the rad18 strain (AID 177); details: S. cerevisiae rad18 mutant growth inhibition, active compounds read high
How it was run: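 Vehicle-treated cultures served as the baseline for scoring compound-induced growth inhibition in DNA-repair-mutant yeast.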

[12] = NCI Yeast Anticancer Drug Screen. Data for the rad52 strain (AID 147);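 also: 0% = growth of vehicle-treated control cultures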; details: S. cerevisiae rad52 mutant growth inhibition, active compounds read high
How it was run: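 The repair-mutant yeast strain was incubated with compounds, then growth was read and inhibition derived relative to vehicle.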

[13] = NCI Yeast Anticancer Drug Screen. Data for the wt1 strain (AID 149);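 also: 0% = growth of vehicle-treated wt1 cultures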; details: S. cerevisiae wt1 strain (SPY 50644) growth inhibition, active compounds read high
How it was run: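 wt1 yeast, compound-treated; % growth inhibition vs vehicle control.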

[14] = NCI Yeast Anticancer Drug Screen. Data for the rad50EPP+ strain (AID 151);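 also: 0% = growth of vehicle-treated control cultures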; details: S. cerevisiae rad50 mutant strain, active compounds read high
How it was run: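 Vehicle-normalised growth inhibition; rad50EPP+ yeast strain, altered in DNA damage repair, compound-treated.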

[15] = NCI Yeast Anticancer Drug Screen. Data for the mgt1 strain (AID 153); details: S. cerevisiae mgt1 mutant growth inhibition, active compounds read high
How it was run: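 Vehicle-normalized growth inhibition is determined in mgt1 yeast, a strain selected for a defined alteration in DNA repair or cell cycle control.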

[16] = NCI Yeast Anticancer Drug Screen. Data for the rad50 strain (AID 155);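 also: 0% = growth of vehicle-only cultures of the same strain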; details: S. cerevisiae rad50 strain growth inhibition, active compounds read high
How it was run: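 Genetically altered yeast (DNA repair pathway); compound treatment; growth inhibition vs vehicle ctrl.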

[17] = at 5.0 µM (retest, dose inferred, filed as 0.5)
[18] = at 50.0 µM (retest, dose inferred, filed as 5.0)

Measured: growth inhibition

Cc1c(C2=C(Br)C(=O)N(C)C2=O)c(=O)n(C)c(=O)n1C
inactive: [1]; [17] -3% | [1]; at 11.0 µM 26% | [1]; at 33.0 µM 45% | [1]; [18] 20% | [1]; at 50.0 µM 56.1% | [2]; at 1.2 µM 5% | [2]; at 3.7 µM 13% | [2]; at 11.0 µM 28% | [2]; at 33.0 µM 47% | [3]; [17] 0% | [3]; [18] 5% | [3]; at 50.0 µM 58.6% | [4]; at 1.2 µM -2% | [4]; at 3.7 µM 0% | [4]; at 11.0 µM 1% | [4]; at 33.0 µM 10% | [4]; at 100.0 µM 44% | [5]; [17] 20% | [5]; [18] -14% | [5]; at 50.0 µM 3.95% | [6]; at 1.2 µM 1% | [6]; at 3.7 µM 4% | [6]; [17] 6% | [6]; at 11.0 µM 18% | [6]; at 33.0 µM 47% | [6]; [18] 57% | [6]; at 50.0 µM 28.1% | [7]; at 1.2 µM 0% | [7]; at 3.7 µM 3% | [7]; at 11.0 µM 11% | [7]; at 33.0 µM 39% | [8]; at 1.2 µM 0% | [8]; at 3.7 µM 3% | [8]; at 11.0 µM 13% | [8]; at 33.0 µM 48% | [9]; at 1.2 µM 2% | [9]; at 3.7 µM 11% | [9]; at 11.0 µM 22% | [9]; at 33.0 µM 60% | [10]; [17] 4% | [11]; at 1.2 µM 17% | [11]; at 3.7 µM 46%
active: [1]; at 100.0 µM 94% | [2]; at 100.0 µM 91% | [6]; at 100.0 µM 91% | [7]; at 100.0 µM 95% | [8]; at 100.0 µM 97% | [9]; at 100.0 µM 94% | [10]; [18] 84% | [10]; at 50.0 µM 91.7% | [11]; at 11.0 µM 75% | [11]; at 33.0 µM 88% | [11]; at 100.0 µM 96%

Cc1cccc2c(C(O)CBr)cc(-c3ccc(Cl)cc3)nc12 (centres undefined)
active: [12]; at 11.0 µM 98% | [12]; at 33.0 µM 96% | [12]; at 100.0 µM 87% | [13]; at 11.0 µM 98% | [13]; at 33.0 µM 97% | [13]; at 100.0 µM 91% | [15]; at 11.0 µM 98% | [15]; at 33.0 µM 97% | [15]; at 100.0 µM 92% | [16]; at 11.0 µM 98% | [16]; at 33.0 µM 96% | [16]; [18] 93% | [16]; at 50.0 µM 93.8% | [16]; at 100.0 µM 88% | [1]; at 11.0 µM 99% | [1]; at 33.0 µM 97% | [1]; [18] 96% | [1]; at 50.0 µM 96.1% | [2]; at 11.0 µM 99% | [2]; at 33.0 µM 97% | [2]; at 100.0 µM 88% | [3]; [18] 95% | [3]; at 50.0 µM 95.7% | [4]; at 11.0 µM 98% | [4]; at 33.0 µM 96% | [5]; [18] 95% | [5]; at 50.0 µM 92.8% | [6]; at 11.0 µM 98% | [6]; at 33.0 µM 96% | [6]; [18] 96% | [6]; at 50.0 µM 92.5% | [7]; at 11.0 µM 98% | [7]; at 33.0 µM 96% | [7]; at 100.0 µM 88% | [8]; at 11.0 µM 98% | [8]; at 33.0 µM 95% | [9]; at 11.0 µM 98% | [9]; at 33.0 µM 96% | [9]; at 100.0 µM 90% | [10]; [18] 95% | [10]; at 50.0 µM 95.3% | [11]; at 11.0 µM 98% | [11]; at 33.0 µM 95% | [11]; at 100.0 µM 88%
inactive: [12]; at 1.2 µM 0% | [12]; at 3.7 µM 20% | [13]; at 1.2 µM -3% | [13]; at 3.7 µM -5% | [14]; at 1.2 µM 1% | [14]; at 3.7 µM 10% | [14]; at 11.0 µM 32% | [14]; at 33.0 µM 40% | [14]; at 100.0 µM 54% | [15]; at 1.2 µM -2% | [15]; at 3.7 µM -1% | [16]; at 1.2 µM 0% | [16]; at 3.7 µM 11% | [16]; [17] 3% | [1]; at 1.2 µM 0% | [1]; at 3.7 µM 4% | [1]; [17] 1% | [1]; at 100.0 µM 51% | [2]; at 1.2 µM -4% | [2]; at 3.7 µM 3% | [3]; [17] 3% | [4]; at 1.2 µM -2% | [4]; at 3.7 µM -3% | [4]; at 100.0 µM 51% | [5]; [17] -10% | [6]; at 1.2 µM 0% | [6]; at 3.7 µM 8% | [6]; [17] -1% | [6]; at 100.0 µM 45% | [7]; at 1.2 µM -4% | [7]; at 3.7 µM -6% | [8]; at 1.2 µM -5% | [8]; at 3.7 µM 1% | [8]; at 100.0 µM 48% | [9]; at 1.2 µM -2% | [9]; at 3.7 µM 7% | [10]; [17] 1% | [11]; at 1.2 µM -3% | [11]; at 3.7 µM 17%

CSC1=NNC(SC)=NN1
inactive: [12]; at 1.2 µM -13% | [12]; at 3.7 µM -5% | [12]; at 11.0 µM 3% | [13]; at 1.2 µM -7% | [13]; at 3.7 µM -9% | [13]; at 11.0 µM -6% | [13]; at 33.0 µM 51% | [14]; at 1.2 µM -4% | [14]; at 3.7 µM -9% | [14]; at 11.0 µM 0% | [14]; at 33.0 µM 55% | [15]; at 1.2 µM 12% | [15]; at 3.7 µM 14% | [15]; at 11.0 µM 12% | [16]; at 1.2 µM -4% | [16]; at 3.7 µM 0% | [16]; [17] 49% | [16]; at 11.0 µM 15% | [16]; at 33.0 µM 66% | [16]; [18] 41% | [16]; at 50.0 µM 59.9% | [1]; at 1.2 µM -4% | [1]; at 3.7 µM -22% | [1]; [17] 44% | [1]; at 11.0 µM 15% | [1]; [18] 41% | [1]; at 50.0 µM 44.4% | [2]; at 1.2 µM -16% | [2]; at 3.7 µM -4% | [2]; at 11.0 µM 36% | [3]; [17] -1% | [3]; at 50.0 µM 58.5% | [4]; at 1.2 µM -8% | [4]; at 3.7 µM 17% | [4]; at 11.0 µM 15% | [4]; at 33.0 µM 46% | [5]; [17] 61% | [5]; at 50.0 µM 30.9% | [6]; at 1.2 µM -12% | [6]; at 3.7 µM 6% | [6]; [17] 45% | [6]; at 11.0 µM 54% | [6]; at 50.0 µM 68.8% | [7]; at 1.2 µM -2% | [7]; at 3.7 µM 1% | [7]; at 11.0 µM 4% | [7]; at 33.0 µM 61% | [8]; at 1.2 µM -3% | [8]; at 3.7 µM 17% | [8]; at 11.0 µM 20% | [8]; at 33.0 µM 62% | [9]; at 1.2 µM -5% | [9]; at 3.7 µM -11% | [9]; at 11.0 µM 8% | [10]; [17] 44% | [10]; [18] 35% | [10]; at 50.0 µM 39.4% | [11]; at 1.2 µM 4% | [11]; at 3.7 µM 13% | [11]; at 11.0 µM 60%
active: [12]; at 33.0 µM 70% | [12]; at 100.0 µM 98% | [13]; at 100.0 µM 99% | [14]; at 100.0 µM 98% | [15]; at 33.0 µM 83% | [15]; at 100.0 µM 99% | [16]; at 100.0 µM 97% | [1]; at 33.0 µM 89% | [1]; at 100.0 µM 99% | [2]; at 33.0 µM 87% | [2]; at 100.0 µM 98% | [3]; [18] 100% | [4]; at 100.0 µM 99% | [5]; [18] 99% | [6]; at 33.0 µM 89% | [6]; [18] 99% | [6]; at 100.0 µM 99% | [7]; at 100.0 µM 99% | [8]; at 100.0 µM 98% | [9]; at 33.0 µM 75% | [9]; at 100.0 µM 98% | [11]; at 33.0 µM 93% | [11]; at 100.0 µM 98%
